Drawing on PubChem BioAssay AID1038 (National Center for Advancing Translational Sciences (NCATS), 2008), this text covers outcome for one molecule.

Records with an inconclusive call do not appear. Active and inactive are the calls of the source. The call rests on the fitted dose curve.

A short description of the assay: Normal 1 Cell Viability Secondary Assay for qHTS Assay for Epigenetic Modulators. As to conditions: Normal 1 bronchial epithelial viability, MTS, 4 d. From the text: NIH Molecular Libraries Screening Centers Network [MLSCN] NIH Chemical Genomics Center [NCGC] MLSCN Grant: 1 X01 MH079860-01 Assay Provider: Elisabeth D. Martinez, University of Texas SW Medical Center NCGC Assay Overview: This secondary assay characterizes selected actives identified in the qHTS of the Locus Derepression (LDR) assay (PubChem AID 597). The LDR assay detects the derepression of a GFP reporter that is stably integrated in a region of the genome of murine c127i mammary cells that is presumably silenced. Compounds that cause derepression of the locus to express GFP are identified by enumerating GFP positive cells using a laser-scanning microplate cytometer. […] Normal 1 cell viability was measured using Cell Titer 96 AQueous One (Promega), an assay which detects the ability of metabolically active cells to reduce a tetrazolium salt substrate (MTS), into a soluble formazan product that can be measured by colorimetry.
NCGC Assay Protocol Summary Normal 1 cells were plated in 96-well flat bottom tissue culture dishes (Corning) and grown overnight at 37 C and 5% CO2, then treated with compounds, incubated 4 days, and assayed for viability using the Cell Titer 96 AQueous One kit (Promega) according to the manufacturer's protocol. Absorbance at 490 nm and 650 nm (reference) was measured by a Spectra Max (Molecular Devices). […]
A general note: Quantitative high-throughput screening tests each substance at several concentrations.

In the case of `CN1CSC(=S)N(C)C1`, the molecule was called inactive.
